Active and inactive are the calls of the source.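 The calls were made as follows: active = compounds whose cell count with miR-34 switched on is under 0.7 times the count with it off; inactive = the rest.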
Experiment: viability loss with induced miR-34 in A549 – imaging, A549 dox-inducible miR-34, nuclei and caspase counts, primary screen (AID 1347080); also: test concentration not given here
Details: A549 miR-34 inducible, Hoechst nuclei count, 48 h
[1] = stronger effect = lower value, cell number ratio, induced over uninduced
[2] = measured here: relative caspase fold change +Dox/-Dox
[3] = measured here: total cells with miR-34 induction, stronger effect = lower value
[4] = measured here: total cells without miR-34 induction

| Structure (SMILES) | fold change [1] | fold change [2] | cell count [3] | cell count [4] |
| --- | --- | --- | --- | --- |
| CCCCC/C=C\C/C=C\C/C=C\C/C=C\CCCC(=O)SCC(O)CO (stereo not given) | 0.986 (inactive) | 0.486 | 5460 | 5540 |
| O=C(O)CCC/C=C\C[C@@H]1[C@@H](CC[C@@H](O)CCc2cccc(C(F)(F)F)c2)[C@H](O)C[C@@H]1O | 0.926 (inactive) | 1.34 | 6330 | 6830 |
| CCN(CC)c1ccc(C2=C(Cl)C(=O)c3ncccc3C2=O)cc1 | 1.01 (inactive) | 1.74 | 4440 | 4390 |
| COc1ccc(/C=C/c2ccccc2F)cc1 | 0.866 (inactive) | 1.67 | 5810 | 6700 |
| CCCCC/C=C\C/C=C\CC/C=C\CCCC(=O)OC | 0.951 (inactive) | 0.414 | 6030 | 6340 |
| COC(=O)CCCCCC[C@@H]1[C@@H](CC[C@@H](O)CSc2ccccc2F)[C@H](O)C[C@@H]1O | 0.962 (inactive) | 2.89 | 5920 | 6150 |
| CCCCCCCC/C=C\CCCCCCCC(=O)OCC(O)COP(=O)(O)O (stereo not given) | 1.12 (inactive) | 0.696 | 5760 | 5140 |
| C[C@@H](O)CCC[C@H](O)/C=C/C1=C(C/C=C\CCCC(=O)O)C(=O)CC1 | 0.915 (inactive) | 1.31 | 5730 | 6260 |
| CCCCC[C@H](O)/C=C/[C@@H]1[C@H]2C[C@H](CCCCC(=O)O)O[C@H]2C[C@H]1O | 0.999 (inactive) | 1.41 | 6310 | 6310 |
| O=C1OC2(c3ccc(O)cc3Oc3cc(OS(=O)(=O)c4c(F)c(F)c(F)c(F)c4F)ccc32)c2ccccc21 (stereo not given) | 1.09 (inactive) | 0.755 | 6600 | 6070 |
| O=P(O)(O)OC1[C@H](O)[C@H](O)C(O)[C@H](O)[C@H]1O (stereo not given in full) | 1.11 (inactive) | 0.357 | 6420 | 5790 |
| C[Se]CC[C@H](N)C(=O)O | 0.969 (inactive) | 0.907 | 8780 | 9060 |
| CCCCC[C@H](O)CC[C@@H]1[C@H]2Cc3cccc(OCC(=O)O)c3C[C@H]2C[C@H]1O | 0.95 (inactive) | 1.46 | 6200 | 6530 |
| CC(C)(CCCCCCCCCCC(C)(C)CC(=O)O)CC(=O)O | 0.985 (inactive) | 0.985 | 6090 | 6180 |
| CCCCCCCCCCCCCCCC(=O)N[C@H]1CCOC1=O | 0.999 (inactive) | 1.15 | 5590 | 5590 |
| CCCCCCCCCCCC(=O)O | 1.01 (inactive) | 1.12 | 5910 | 5870 |
| CCCCCCC[C@H](O)/C=C/[C@@H]1[C@@H](C/C=C\CCCC(=O)O)[C@@H](O)C[C@H]1O | 0.945 (inactive) | 1.5 | 6150 | 6520 |
| CC(C)OC(=O)CCC/C=C\C[C@H]1C(=O)C[C@@H](O)[C@@H]1/C=C/[C@@H](O)COc1cccc(C(F)(F)F)c1 | 0.919 (inactive) | 1.4 | 5960 | 6490 |
| CCCCC[C@H](O)/C=C/[C@H]1C(=O)C[C@H](O)[C@@H]1C/C=C\CCCC(=O)NCCO | 1.05 (inactive) | 1.15 | 6200 | 5900 |
| CCCCCCCCCCCCCCC(=O)N[C@H]1CCOC1=O | 0.982 (inactive) | 1.59 | 5560 | 5660 |
| N[C@@H](Cc1ccc(O)c([N+](=O)[O-])c1)C(=O)O | 0.943 (inactive) | 1.05 | 5730 | 6080 |
| CCCCC[C@H](O)/C=C/[C@H]1C=CC(=O)[C@@H]1CCCCCCC(=O)OCC | 0.941 (inactive) | 1.83 | 5280 | 5620 |
| O=C(O)CCCCCCCCCCCNC(=O)NC1CCCCC1 | 0.963 (inactive) | 0.896 | 5580 | 5790 |
| CC(C)OC(=O)CCC/C=C\C[C@@H]1[C@@H](/C=C/[C@H](O)CCc2ccccc2)[C@H](O)C[C@@H]1O | 0.945 (inactive) | 1.74 | 6060 | 6410 |
| CCCCCCCCCCCCCCCCCCCCCCCCCCCCCCO | 0.965 (inactive) | 0.745 | 6130 | 6350 |
| O=C1C[C@@H]2[C@@H](CC[C@@H](O)CCc3ccccc3)[C@H](O)C[C@@H]2O1 | 1.01 (inactive) | 0.657 | 6130 | 6050 |
| CCCCC(C)(C)[C@H](O)/C=C/[C@H]1C=CC(=O)[C@@H]1C/C=C\CCCC(=O)O | 0.967 (inactive) | 1.18 | 5990 | 6200 |
| COc1ccc(/C=C/C(=O)Nc2c(O)cccc2C(=O)O)cc1OC | 0.585 (active) | 0.687 | 3430 | 5870 |
| CCCCC[C@](C)(O)/C=C/[C@H]1C(=O)C[C@H](O)[C@@H]1C/C=C\CCCC(=O)O | 1.01 (inactive) | 0.91 | 5200 | 5160 |
| CCCCCCCCCCCCCCCC(=O)OC | 0.995 (inactive) | 0.98 | 5710 | 5750 |

Reference: PubChem BioAssay
